# High-throughput results: PubChem, National Center for Advancing Translational Sciences (NCATS)
# Lamin A splicing = qHTS Assay for Modulators of Lamin A Splicing | AID 1487, 2009 | Potency, µM (doses to about 46.1 µM), for inactives: top-dose ratio change, negative = inhibition, usual class: inhibitors | 200,000 compounds, 0.01% hits | HeLa LMNA splicing GFP/RFP minigene ratio, 48 h; active = well fitted inhibition curve with a large enough effect in the signal ratio, with a control signal flat, not every such curve was filed as active; inconclusive = small, poorly fitted or top-dose-only effect, or effect the other way, or a change in a side signal; the % refers to the signal ratio; also: potency is read from the fitted curve at half-maximal effect
#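 Read-out is the ratio of GFP to DsRed2 object intensity, acquired by 488 nm laser-scanning cytometry on HeLa lamin A-EGFP minigene reporter cells. Compound incubation 48 hrs at 37 °C in Opti-MEM with 2% FBS; DMSO 0.5% final.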
# PNC assembly inh = High Content Assay for Compounds that inhibit the Assembly of the Perinucleolar Compartment; PC3M PTB-GFP, PNC prevalence imaging, 16 h; active compounds read low; activity change (PNC), negative = inhibition, % at 10 µM; 140,000 compounds, 3.1% hits;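 active = readout at or below -70, meaning at least 70% loss of cells showing the perinucleolar compartment, a nuclear body marking cancer cells; inconclusive = readout between -30 and a set limit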;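 also: plate controls were DMSO wells for no effect and camptothecin positive control wells for full effect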
#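 Compounds are pinned in duplicate onto adhered PC3M cells stably expressing GFP-tagged PTB and incubated 16 h at 37 C. Cells are then fixed, nuclei stained with Hoechst, and PNC-positive cells counted.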
# HPGD block = qHTS Assay for Inhibitors of HPGD (15-Hydroxyprostaglandin Dehydrogenase) | 150,000 compounds, 4.3% hits | Potency, µM, for the others: top-dose activity change, negative = inhibition, usual class: inhibitors | purified HPGD, NADH fluorescence kinetic, PGE2 substrate | AID 894, 2007 | 15-hydroxyprostaglandin dehydrogenase [NAD(+)] (Homo sapiens), P15428; also: potency is read from the fitted curve at half-maximal effect
#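 NADH formation kinetics: reaction with 30 uM PGE2 and 1 mM NAD+ (final), 20 nM enzyme, Tris-HCl pH 8 with Tween 20, after 15 min compound preincubation at room temperature. Fluorescence change, last versus first of five reads.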
# ALDH1A1 inh = qHTS Assay for Inhibitors of Aldehyde Dehydrogenase 1 (ALDH1A1); AID 1030, 2008; Purified ALDH1A1, NADH fluorescence, propionaldehyde substrate; Aldehyde dehydrogenase 1A1 (Homo sapiens), P00352; 220,000 compounds, 7.3% hits; Potency, µM (highest dose often 75.3 µM), for the others: top-dose activity, negative = inhibition, most hits filed as inhibitors;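 also: potency is read from the fitted curve at half-maximal effect; plate controls were no enzyme wells and a reference inhibitor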
# Target sequence (P00352 whole entry, looked up): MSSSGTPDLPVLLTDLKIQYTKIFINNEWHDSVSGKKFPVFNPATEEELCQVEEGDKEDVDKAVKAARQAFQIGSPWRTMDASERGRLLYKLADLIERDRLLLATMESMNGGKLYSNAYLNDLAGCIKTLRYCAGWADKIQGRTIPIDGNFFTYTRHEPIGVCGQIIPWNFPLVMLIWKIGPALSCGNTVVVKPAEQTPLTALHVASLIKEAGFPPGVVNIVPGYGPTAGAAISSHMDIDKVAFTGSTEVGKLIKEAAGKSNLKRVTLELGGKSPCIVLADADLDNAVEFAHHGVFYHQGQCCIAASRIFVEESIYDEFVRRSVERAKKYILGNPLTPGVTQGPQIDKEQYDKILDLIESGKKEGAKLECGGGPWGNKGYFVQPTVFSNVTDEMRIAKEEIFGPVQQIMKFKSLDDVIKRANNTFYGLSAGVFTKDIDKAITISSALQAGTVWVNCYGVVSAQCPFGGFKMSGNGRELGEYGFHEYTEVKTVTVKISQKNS
# KinaseGlo FLuc = Counterscreen for Luciferase (Kinase-Glo TM) Inhibition | 200,000 compounds, 0.28% hits | Kinase-Glo luciferase, ATP luminescence, 8 min | AID 1379, 2008 | Potency, µM (doses to about 38.3 µM), inactives show at the highest dose activity change, negative = inhibition, actives largely listed as inhibitors; active = well fitted inhibition curve with a large enough effect; inconclusive = small, poorly fitted or top-dose-only effect; also: potency is read from the fitted curve at half-maximal effect; nearly all actives have a fitted effect of over 60% in size
#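 Compounds were added to a substrate mix at pH 7.2 (50 mM imidazole, 10 uM ATP, within the enzyme's linear range), followed by Kinase-Glo detection reagent; luminescence was measured after 8 minutes at ambient temperature.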
# Numbers without * were called inactive; ? = inconclusive; nt = no result shown; ! = not confirmed by another sample; [ ] = another dose, or the depositor's remark. The list is not random: actives were taken first. Their share in the collection is about 10%. Unless noted, calls follow the shape of the dose curve; as a rule, active = well fitted inhibition curve with a large enough effect (not every such curve was filed as active); inconclusive = small, poorly fitted or top-dose-only effect, or another doubt; inactive = no such curve, though single readings can be large or run the other way. Unless noted, % is scaled to controls: 0 for no effect and ±100 for the full control effect.
SMILES,Lamin A splicing,PNC assembly inh,HPGD block,ALDH1A1 inh,KinaseGlo FLuc
Cc1ccc(-c2nn3c(C)nnc3s2)cc1NC(=O)c1ccc(-c2cccc(Cl)c2)o1,-2%,-8,22µM*,?,-3%
O=C(NCCO)C1COc2ccccc2O1 (stereo not given),23%[46 µM],nt,nt,6%,0%
COCCCn1c(SCC(=O)Nc2ccc(F)cc2)nc2c(sc3ccccc32)c1=O,13%[46 µM],nt,nt,nt,nt
C#CCOCCOCCOCCNc1nc(N2CCN(C(=O)[C@H](CCCCN)n3cc([C@@H](N)CO)nn3)CC2)nc(N2CCN(C(=O)[C@H](Cc3cc4ccccc4[nH]3)n3cc([C@@H](N)CC(C)C)nn3)CC2)n1,nt,nt,nt,-7%,nt
CC(C)N(Cc1nc(-c2ccc(Cl)cc2)no1)C(=O)CN(C)S(=O)(=O)c1ccc(Cl)cc1,?,?,-11%,?,3%
CCOC(=O)c1ccc(NC(=O)CSc2ccc(-c3sc(C)nc3C)nn2)cc1,10%[46 µM],nt,nt,nt,nt
CCN(CC)c1ccc(C=C2C(=O)OC3(CCCCC3)OC2=O)cc1,?,nt,nt,0.18µM*,-1%
CCOc1ccc(NC(=O)CSc2nnc(-c3ccncc3)n2-c2ccccc2)cc1,8%[46 µM],nt,nt,nt,nt
C/C(=N/NC(=O)CSc1nc2ccccc2n1C)c1ccncc1,nt,nt,nt,10µM*,2%
N#C/C(=C/c1ccc(N2CCOCC2)o1)C(=O)Nc1ccccc1,?,nt,nt,22µM*,0%
COc1ccc(C(=O)NC(=S)Nc2nc(C)c(C(=O)N(C)C)s2)cc1,-1%,?,-16%,?,-4%
Cc1ccc(Cl)cc1N1CCN(C(=O)c2c(C)oc3ncnc(N4CCOCC4)c23)CC1,-6%[46 µM],nt,nt,nt,nt
O=C(CC1S/C(=N\S(=O)(=O)c2ccccc2)N(c2ccccc2)C1=O)Nc1ccc(F)cc1 (stereo not given),-16%,54,-9%,25µM*,-4%
O=C(c1sc2ccccc2c1Cl)N1CCN(c2ncccn2)CC1,?,16,-11%,13µM*,5%
NS(=O)(=O)c1ccc(NC(=O)CN2CCCCC2)cc1,-9%,-83*,-11%,4%,-2%
Cc1ccc(C(=S)N2CCN(Cc3ccccc3)CC2)cc1,?,nt,nt,?,2%
CC/C=C\C/C=C\C/C=C\C/C=C\C/C=C\C/C=C\CCC(=O)O[C@H](COCCCCCCCCCCCCCCCC)COP(=O)([O-])OCC[N+](C)(C)C,nt,nt,-5%,1%,-1%
O=S(=O)(Nc1cccc(-c2ccc(N3CCCCC3)nn2)c1)c1cccs1,12%[46 µM],nt,nt,nt,nt
O=Cc1ccc(-n2cccn2)cc1,nt,nt,nt,?,-4%
Cc1ccc(SCCNC(=O)c2ccccc2)cc1,18%,?,16µM*,?,-4%
Cc1ccc(S(=O)(=O)/N=C(/NC(=S)Nc2cccc(C)c2)c2ccccc2)cc1,-3%,8,20µM*,13µM*,-6%
COC(=O)c1sccc1NC(=O)CN(C)NS(=O)(=O)c1ccc(Cl)cc1,0%,26,-9%,2.5µM*,-2%
O=C1CCCN1CCNC(=S)Nc1ccccc1,-1%,6,0%,12%,-4%
COc1ccc2nc(Nc3sc4c(c3C(N)=O)CCCC4)sc2c1,?,-9,16µM*,8.9µM*,0%
O=C(NCCc1csc(-c2ccc(F)cc2)n1)C(=O)Nc1ccc(Cl)cc1,9%[46 µM],nt,nt,nt,nt
SMILES,Lamin A splicing,PNC assembly inh,HPGD block,ALDH1A1 inh,KinaseGlo FLuc
O=C(c1ccccc1)[C@@H]1O[C@H]1c1ccc(-c2ccccc2)cc1,nt,nt,?,-29%,-4%
COc1ccc(Cl)cc1NC(=O)c1cc(-c2ccccc2O)n[nH]1,?,33,1.4µM*,-13%,-1%
Cc1ccc(CC2SC(=Nc3ccccc3)N(c3ccccc3)C2=O)cc1 (stereo not given),?,-29,-2%,12%,2%
Cc1ccc(S(=O)(=O)CCC(=O)c2ccc(O)cc2O)cc1,?,-9,-22%,0.28µM*,-1%
CCOC(=O)N1CCC2(CC1)C(C#N)=C(N)Oc1c2c(C)nn1-c1cccc(Cl)c1,-17%,-22,-11%,13µM*,3%
COCCNC(=O)c1cc(-c2cccc(OC)c2)on1,2%,?,25µM*,8%,-8%
CCOc1ccc(NC(=O)c2ccc3nc(C(C)C)oc3c2)cc1,-6%[46 µM],nt,nt,nt,nt
O=C(Cn1cnc2ccccc21)OCC(=O)N1CCCc2ccccc21,-1%,-19,-4%,14µM*,0%
